# Reference: PubChem BioAssay (NCATS)
# A number with no mark means an inactive call. Records with an inconclusive call do not appear. Where a call stands in place of a potency, no number is given. Activity calls are given as the source filed them. Unless noted, calls follow the shape of the dose curve; as a rule, active = well fitted curve in the direction sought with a large enough effect; inconclusive = small, poorly fitted or top-dose-only effect, or another doubt; inactive = no such curve, though single readings can be large; an effect the other way counts as inactive or inconclusive.
# Experiments:
# [1] = target: ATP-dependent 6-phosphofructokinase (Trypanosoma brucei brucei) (UniProt O15648); experiment: qHTS Assay to Find Inhibitors of T. brucei phosphofructokinase: hit validation (AID 492961);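 also: luminescence reports ADP formed as PFK phosphorylates fructose-6-phosphate with ATP; series mostly up to about 51 µM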
# Sequence of ATP-dependent 6-phosphofructokinase (Trypanosoma brucei brucei) (O15648 whole entry, looked up): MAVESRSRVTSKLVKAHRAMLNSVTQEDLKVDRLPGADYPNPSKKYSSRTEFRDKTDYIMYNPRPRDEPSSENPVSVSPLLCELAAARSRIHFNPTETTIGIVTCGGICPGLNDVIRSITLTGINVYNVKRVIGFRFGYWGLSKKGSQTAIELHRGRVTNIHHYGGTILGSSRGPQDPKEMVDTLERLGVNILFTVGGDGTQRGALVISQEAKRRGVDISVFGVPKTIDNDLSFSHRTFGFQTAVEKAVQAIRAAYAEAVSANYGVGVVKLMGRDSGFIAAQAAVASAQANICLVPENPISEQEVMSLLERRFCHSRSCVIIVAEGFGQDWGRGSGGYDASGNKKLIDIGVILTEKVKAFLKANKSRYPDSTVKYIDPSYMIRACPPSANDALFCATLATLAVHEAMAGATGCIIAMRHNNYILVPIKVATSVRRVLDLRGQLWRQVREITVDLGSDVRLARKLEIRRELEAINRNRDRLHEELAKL
# Outline: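 Measures ADP output of PFK (1.25 nM) at 0.1 mM ATP, 0.5 mM F6P, pH 8.0 TEA buffer with 5 mM MgCl2. No-enzyme wells define full inhibition; uninhibited enzyme wells define zero.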
# [2] = target: Tyrosyl-DNA phosphodiesterase 1 (Homo sapiens) (UniProt Q9NUW8); experiment: Confirmation Assay for Inhibitors of Tyrosyl-DNA Phosphodiesterase (TDP1) (AID 489007); settings: recombinant human TDP1 enzymatic activity, dose-response; also: potency is read from the fitted curve at half-maximal effect; nearly all actives have a fitted effect of over 40% in size
# Sequence of Tyrosyl-DNA phosphodiesterase 1 (Homo sapiens) (Q9NUW8 whole entry, looked up): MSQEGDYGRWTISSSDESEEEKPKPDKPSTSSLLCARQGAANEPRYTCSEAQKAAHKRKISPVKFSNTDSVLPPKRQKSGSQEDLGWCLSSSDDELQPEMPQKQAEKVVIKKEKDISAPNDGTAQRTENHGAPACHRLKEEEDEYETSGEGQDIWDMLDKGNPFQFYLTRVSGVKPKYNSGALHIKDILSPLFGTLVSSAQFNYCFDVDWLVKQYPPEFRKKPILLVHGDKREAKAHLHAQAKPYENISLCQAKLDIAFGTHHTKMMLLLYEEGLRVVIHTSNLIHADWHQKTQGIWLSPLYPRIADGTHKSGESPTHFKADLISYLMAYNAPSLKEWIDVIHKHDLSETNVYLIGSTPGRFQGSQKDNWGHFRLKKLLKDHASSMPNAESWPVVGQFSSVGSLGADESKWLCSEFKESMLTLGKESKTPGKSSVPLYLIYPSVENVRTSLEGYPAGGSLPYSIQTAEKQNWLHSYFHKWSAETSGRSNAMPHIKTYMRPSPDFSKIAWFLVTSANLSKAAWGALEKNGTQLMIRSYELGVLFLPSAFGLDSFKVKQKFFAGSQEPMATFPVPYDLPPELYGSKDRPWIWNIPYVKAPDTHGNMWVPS
# Outline: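 Recombinant E. coli-expressed Tdp1 (1 nM final) was preincubated with compounds 15 min at room temperature, then reacted 5 min with 15 nM 5'-biotin/3'-phosphotyrosine-FITC DNA substrate; cleavage read as loss of AlphaScreen signal (10 ug/ml beads, 10 min).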
# [3] = target: Ubiquitin carboxyl-terminal hydrolase 1 (Homo sapiens) (UniProt O94782); experiment: Inhibitors of USP1/UAF1: Pilot qHTS (AID 504865); also: nearly all actives have a fitted effect of over 35% in size; also: potency is read from the fitted curve at half-maximal effect
# Sequence of Ubiquitin carboxyl-terminal hydrolase 1 (Homo sapiens) (O94782 whole entry, looked up): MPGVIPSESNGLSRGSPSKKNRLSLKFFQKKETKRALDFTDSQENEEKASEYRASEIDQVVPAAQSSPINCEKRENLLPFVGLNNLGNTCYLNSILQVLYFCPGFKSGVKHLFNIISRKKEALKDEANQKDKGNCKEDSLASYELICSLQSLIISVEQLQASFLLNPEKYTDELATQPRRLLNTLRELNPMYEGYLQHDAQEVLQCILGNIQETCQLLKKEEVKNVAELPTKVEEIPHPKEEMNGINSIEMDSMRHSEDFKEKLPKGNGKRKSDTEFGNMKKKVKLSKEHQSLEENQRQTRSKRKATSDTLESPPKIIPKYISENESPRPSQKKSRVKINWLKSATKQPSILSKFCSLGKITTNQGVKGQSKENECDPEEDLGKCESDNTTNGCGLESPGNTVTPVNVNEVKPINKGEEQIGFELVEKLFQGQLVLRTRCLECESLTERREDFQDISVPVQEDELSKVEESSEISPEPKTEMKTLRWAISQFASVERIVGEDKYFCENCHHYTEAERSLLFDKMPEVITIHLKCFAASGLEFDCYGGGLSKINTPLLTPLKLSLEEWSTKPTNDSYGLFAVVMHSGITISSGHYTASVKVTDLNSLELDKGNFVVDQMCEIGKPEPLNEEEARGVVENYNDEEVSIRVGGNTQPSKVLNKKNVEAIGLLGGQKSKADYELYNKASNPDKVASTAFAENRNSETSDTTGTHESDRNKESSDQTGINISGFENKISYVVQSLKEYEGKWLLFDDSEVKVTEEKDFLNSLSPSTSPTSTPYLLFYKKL
# Outline: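 1nM USP1/UAF1 + cpd, 15 min RT; start w/ Ub-Rho 150nM final; kinetic FL 480/540 nm, 6 reads q60 s. Buffer 50mM HEPES pH 7.8, 0.5mM EDTA, 1mM TCEP, 0.01% Tween-20, 0.1 mg/ml BSA.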
# [4] = target: Thyrotropin-releasing hormone receptor (Homo sapiens) (UniProt P34981); experiment: qHTS for Small Molecule Agonists and Allosteric Enhancers of Human TRH Receptor: Validation Screen for Agonists (AID 493127;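 active = calcium activation more than 3 SD above the typical response in the agonist read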;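 also: intracellular calcium rise by fluo-8 fluorescence before TRH EC20 addition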); settings: TRH receptor agonist cell assay; at 2 µM; active compounds read high
# Sequence of Thyrotropin-releasing hormone receptor (Homo sapiens) (P34981 whole entry, looked up): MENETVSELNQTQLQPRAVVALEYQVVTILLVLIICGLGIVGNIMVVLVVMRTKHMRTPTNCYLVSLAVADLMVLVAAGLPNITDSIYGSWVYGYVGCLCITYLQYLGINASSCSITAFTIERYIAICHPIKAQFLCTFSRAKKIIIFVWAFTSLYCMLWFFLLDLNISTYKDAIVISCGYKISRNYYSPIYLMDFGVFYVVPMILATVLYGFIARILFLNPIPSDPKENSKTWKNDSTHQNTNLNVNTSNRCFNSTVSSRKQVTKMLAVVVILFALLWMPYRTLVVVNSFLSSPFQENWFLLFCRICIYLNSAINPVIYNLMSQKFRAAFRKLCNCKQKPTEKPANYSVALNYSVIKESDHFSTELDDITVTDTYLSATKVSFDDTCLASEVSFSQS
# Outline: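 TRHR-expressing cells were plated overnight in serum-containing medium, then loaded with fluo-8 calcium dye at room temperature for 30 min–1.5 h. After a 10 s baseline, compound was pin-transferred and calcium fluorescence (ex 480/em 530) read kinetically for agonist response.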
# [5] = target: Galactokinase (Homo sapiens) (UniProt P51570); experiment: qHTS Validation Assay for Inhibitors of Human Galactokinase (GALK) (AID 493189)
# Sequence of Galactokinase (Homo sapiens) (P51570 whole entry, looked up): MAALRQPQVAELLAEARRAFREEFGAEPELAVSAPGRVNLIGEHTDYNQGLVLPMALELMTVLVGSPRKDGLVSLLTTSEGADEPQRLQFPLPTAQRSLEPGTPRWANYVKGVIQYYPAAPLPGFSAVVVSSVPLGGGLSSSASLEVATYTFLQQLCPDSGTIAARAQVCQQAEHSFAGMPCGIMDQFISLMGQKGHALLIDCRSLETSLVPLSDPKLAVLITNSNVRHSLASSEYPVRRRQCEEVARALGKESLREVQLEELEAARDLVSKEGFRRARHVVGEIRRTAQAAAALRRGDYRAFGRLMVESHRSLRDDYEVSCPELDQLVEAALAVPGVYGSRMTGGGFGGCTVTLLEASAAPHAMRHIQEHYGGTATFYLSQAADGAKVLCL
# Outline: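 Luminescence from leftover ATP (Kinase-Glo Plus, 10 min) served as read-out after a 1 h room-temperature reaction of 5 nM GALK, 100 uM galactose and 35 uM ATP at pH8.0.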
# [6] = Validation screen for small molecules that induce DNA re-replication in SW480 colon adenocarcinoma cells (AID 504364)
# Outline: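 SW480 cells seeded at 250 per well were exposed to compound or DMSO for 48 hr at 37 C, 5% CO2, then stained with Hoechst for 40 min. DNA content per nucleus was imaged (405 nm ex, 500-530 nm em).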
structure (smiles),measurement,setting,value
O=C(c1cc2ccccc2o1)N1CCN(Cc2ccccc2)CC1,Potency,[1],inactive
CCCCC(CC)CCC(CC(C)C)OS(=O)(=O)O (stereo not drawn),Potency,[1],inactive
CCOC(=O)c1cc(-c2ccccc2)nc2ccc(C)cc12,Potency,[1],inactive
C=CCCCCCCCCC(=O)OC,Potency,[1],inactive
CC(C)=CCC/C(C)=C/C=C/C(C)=C/C=C/C(C)=C/C=C/C=C(C)/C=C/C=C(C)/C=C/C=C(\C)CCC=C(C)C,Potency,[1],inactive
CC(C)(C)c1ccc2c(S(=O)(=O)O)c(C(C)(C)C)ccc2c1,Potency,[1],inactive
Cn1c(=O)c2c(ncn2CCOC(=O)C(C)(C)Oc2ccc(Cl)cc2)n(C)c1=O,Potency,[1],inactive
C=C1C(CCl)(CCl)C2(Cl)C(Cl)C(Cl)C1(Cl)C2(Cl)Cl (stereo not drawn),Potency,[1],inactive
CCCCCCOC(=O)c1cccnc1,Potency,[1],inactive
CC(/C=C/C=C(\C)C(=O)O[C@@H]1O[C@H](CO[C@@H]2O[C@H](CO)[C@@H](O)[C@H](O)[C@H]2O)[C@@H](O)[C@H](O)[C@H]1O)=C\C=C\C=C(C)\C=C\C=C(/C)C(=O)O[C@@H]1O[C@H](CO[C@@H]2O[C@H](CO)[C@@H](O)[C@H](O)[C@H]2O)[C@@H](O)[C@H](O)[C@H]1O,Potency,[1],inactive
COc1ccc2nc(NC(=O)Nc3ccccc3)sc2c1,Potency,[1],inactive
Cn1nnnc1SCC1=C(C(=O)O)N2C(=O)[C@@H](NC(=O)[C@H](O)c3ccccc3)[C@H]2SC1,Potency,[2],3.98 µM (active)
Cc1c(Cl)cccc1Nc1ncccc1C(=O)O,Potency,[1],inactive
C[C@]12CC[C@@H]3c4ccc(OC(=O)c5ccccc5)cc4CC[C@H]3[C@@H]1CC[C@@H]2O,Potency,[1],inactive
CN(C)CCOc1ccc(/C(=C(/CCCl)c2ccccc2)c2ccccc2)cc1,Potency,[1],inactive
C=Cc1ccc(S(=O)(=O)O)cc1,Potency,[2],12.6 µM (active)
same,Potency,[1],inactive
same,Potency,[3],inactive
CC/C=C\C/C=C\C/C=C\C/C=C\C/C=C\CCCC(=O)O,Potency,[1],inactive
CSc1nc2cc(Oc3cccc(Cl)c3Cl)c(Cl)cc2[nH]1,Potency,[1],inactive
C=CC[C@@H]1/C=C(\C)C[C@H](C)C[C@H](OC)[C@H]2O[C@@](O)(C(=O)C(=O)N3CCCC[C@H]3C(=O)O[C@H](/C(C)=C/[C@@H]3CC[C@@H](O)[C@H](OC)C3)[C@H](C)[C@@H](O)CC1=O)[C@H](C)C[C@@H]2OC,Potency,[1],inactive
N[C@@H](Cc1cc(I)c(Oc2ccc(O)c(I)c2)c(I)c1)C(=O)O,Potency,[1],inactive
O=C(OCc1ccccc1)c1ccc(O)cc1,Potency,[1],inactive
COc1ccc(/C=C/C(=O)O)cc1,Potency,[1],inactive
same,Potency,[3],inactive
O=C(NNCNNC(=O)c1ccncc1)c1ccncc1,Potency,[1],inactive
same,Potency,[3],inactive
Cc1cc(C)c(NC(=O)C[C@H](CC(=O)O)c2cccc3ccccc23)c(C(=O)N2CCC3(CCCC3)CC2)c1,Potency,[1],inactive
same,activation,[4],0.125%
same,outcome,[5],inactive
same,outcome,[6],inactive
CC(=O)Nc1c(I)c(C(=O)O)c(I)c(N(C)C(C)=O)c1I,Potency,[1],inactive
same,Potency,[3],inactive
CCN(CC)CCC(=O)N1c2ccccc2Sc2ccc(C(F)(F)F)cc21,Potency,[1],inactive
same,Potency,[3],inactive
CCN(CC)CCCC(C)Nc1cc(/C=C/c2ccccc2Cl)nc2cc(Cl)ccc12 (stereo not drawn),Potency,[1],inactive
CCOc1cc(-c2nccc3cc(OC)c(OC)cc23)cc(OCC)c1OCC,Potency,[1],inactive
C[N+]1(C)[C@@H]2CC(OC(=O)C(O)(c3cccs3)c3cccs3)C[C@H]1[C@@H]1O[C@@H]12 (stereo partly drawn),Potency,[1],inactive
same,Potency,[3],inactive
CCCCCCCCCCCCCCCCCCCCCC(=O)Nc1ccn([C@@H]2O[C@H](CO)[C@@H](O)[C@@H]2O)c(=O)n1,Potency,[1],inactive
same,Potency,[3],inactive
CC(O)CN(C)C (stereo not drawn),Potency,[1],inactive
same,Potency,[3],inactive
CCCCC,Potency,[1],inactive
same,Potency,[3],inactive
COc1ccc(C(=O)CCC(=O)O)c2ccccc12,Potency,[1],inactive
same,Potency,[3],inactive
CC/C=C\C/C=C\C/C=C\C/C=C\C/C=C\C/C=C\CCC(=O)O,Potency,[1],inactive
same,Potency,[3],50.1 µM (active)
CCC(Cc1c(I)cc(I)c(O)c1I)C(=O)O (stereo not drawn),Potency,[1],inactive
FCOC(C(F)(F)F)C(F)(F)F,Potency,[1],inactive
same,Potency,[3],inactive
CC(=O)N[C@@H]1C(O[C@H]2O[C@H](C(=O)O)C(O)[C@H](O)[C@H]2O)[C@H](O)[C@@H](CO)O[C@H]1O[C@@H]1C(C(=O)O)O[C@@H](O[C@H]2[C@H](O)[C@@H](CO)OC(O)[C@@H]2NC(C)=O)[C@H](O)[C@H]1O (stereo partly drawn),Potency,[1],inactive
same,Potency,[3],inactive
CCOc1ccc(S(=O)(=O)O)c2cccnc12,Potency,[1],inactive
same,Potency,[3],inactive
CCCc1ccc(C(=O)O)cc1,Potency,[1],inactive
same,Potency,[3],inactive
O=c1[nH]c(=O)n([C@H]2C[C@H](O)[C@@H](CO)O2)cc1/C=C/Br,Potency,[1],inactive
same,activation,[4],0.938%
same,outcome,[5],inactive
same,outcome,[6],inactive
same,Potency,[3],inactive
[O]=[Bi][O][Bi]=[O],Potency,[1],inactive
same,Potency,[3],inactive
O=[N+]([O-])c1c(Cl)cccc1-c1c[nH]cc1Cl,Potency,[1],inactive
O=C(O)Cc1cc(I)c(Oc2ccc(O)c(I)c2)c(I)c1,Potency,[1],inactive
C[C@H](N)C(=O)N[C@@H](C)P(=O)(O)O,Potency,[1],inactive
same,Potency,[3],inactive
[O-][N+](=Nc1ccccc1)c1ccccc1,Potency,[1],inactive
same,Potency,[3],inactive
CC(C)CCCCCCc1ccc(O)cc1,Potency,[1],inactive
O=C(CCCCCCCCCCCCC1CCCC1)Nc1ccc(S(=O)(=O)c2ccc(NC(=O)CCCCCCCCCCCCC3CCCC3)cc2)cc1,Potency,[1],inactive
same,Potency,[3],inactive
CC(=O)Nc1ccc(NC(=S)NC(=O)c2ccc(C(C)(C)C)cc2)cc1,Potency,[1],inactive
COc1ccc(/C=N/NC(=O)c2ccncc2)c(C(=O)O)c1OC,Potency,[1],inactive
same,Potency,[3],inactive
COc1cc(C)c(/C=C/C(C)=C/C=C/C(C)=C/C(=O)O)c(C)c1C,Potency,[1],inactive
same,Potency,[3],50.1 µM (active)
CC(C)[C@@H](N)C(=O)O,Potency,[1],inactive
same,Potency,[3],inactive
CCCCCCCCCCCCCCCCCC(=O)OC[C@@H](O)[C@H]1OC[C@H](O)[C@H]1O,Potency,[1],inactive
same,Potency,[3],inactive
